# From PubChem BioAssay (NCI)
# This is part of a sample that, as a whole, favours compounds with a hit. Of some 83,000 tested, about 20% had one in any assay.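 Plates (96-well) were seeded with cells, treated with compound at one concentration, and incubated for 48 hours before percent growth was determined.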 Active and inactive are the calls of the source.
# Test system: RPMI-8226 leukemia
# Experiment: NCI-60 one-dose screen, 48 h (100 = growth as untreated, 0 = no growth, -100 = all killed)
# Settings: 10 µM unless noted
# Procedure: Growth inhibition of the RPMI-8226 human tumor cell line is measured as a screen for anti-cancer activity. Cells are grown in 96 well plates and exposed to the test compound for 48 hours. Compounds are tested at a single concentration, which is 10^-5 M for most compounds. The reported endpoint is percent growth (GI% or GIPRCNT), where numbers from 0 - 100% represent growth inhibition, and numbers from -100% - 0 represent cell death. For example, a value of 40 represents 60% growth inhibition. A value of 0 means no net growth occurred over the course of the experiment. A value of -40 indicates 40% of cells at the beginning of the experiment died by the end of the experiment. A value of -100 means all cells are dead at the end of the experiment.
# NCI-60 Human Tumor Cell Lines Screen was performed using the standard one-dose NCI protocol, which is described in more detail at https://dtp.cancer.gov/discovery_development/nci-60/default.htm.
# Compounds with GIPRCNT values below 10 were considered active. Activity score was based on GIPRCNT using the following formula: […]
# Score is 0 for GIPRCNT values of 100 or above, 50 for GIPRCNT values of 0, and 100 for GIPRCNT values of -100.
row,Compound,growth
1,O=C1/C(=C/c2ccccc2F)CN(C(=O)C(Cl)Cl)C/C1=C\c1ccccc1F,-27.7% (active)
2,COC(=O)C(Cc1ccccc1)NC(=O)c1ccc(NC(=O)c2[nH]c(C)c(Cl)c2Cl)c(OC(C)C)c1 (stereo not given),57.9% (inactive)
3,COc1ccc(Cn2cc(C(=O)N=Nc3c(O)[nH]c4c(C)cccc34)nn2)cc1,90% (inactive)
4,COC(=O)c1c2c(n3ccccc13)C(=O)c1ccccc1C2=O,68.3% (inactive)
5,O=C(NC1CC(F)C1)c1cc2cccnc2n1-c1ccc(Cl)c(Cl)c1 (stereo not given),95.6% (inactive)
6,CCNc1ccc(-c2nc3ccccc3n3cccc23)cc1,85.2% (inactive)
7,CN1CCN(CCCOc2cccc3nc(Nc4ccc(F)c(F)c4)ccc23)CC1,-14.5% (active)
8,C=C1C(=O)O[C@H]2[C@H]1CC/C(COC(=O)/C=C\C(=O)NCc1ccc(Cn3c(=O)sn(CCCl)c3=O)cc1)=C\CC[C@@]1(C)O[C@@H]21,74.8% (inactive)
9,CC1=C(CCC(C)NCc2ccc(OCCCN3CCCCC3)cc2)C(C)(C)CCC1 (stereo not given),-39.6% (active)
10,Clc1ccc(-c2cc(-c3ccccc3)nc(NCCNc3ccnc4cc(Cl)ccc34)n2)cc1,-25.3% (active)
11,COc1cc(OC)c(/C=C/C(=O)c2c(O)cc(OC)c(C3CCN(C)CC3)c2OC)c(OC)c1,-45.3% (active)
12,O=C(NCc1cccc(CNC(=O)Nc2nc3ccccc3[nH]2)c1)Nc1nc2ccccc2[nH]1,-18.8% (active)
13,CN1CCN(C(=S)SCCCCOc2cc(=O)oc3ccccc23)CC1,64.8% (inactive)
14,C=CCC(CCCC)(C(=O)OCC)C(=O)OCC,94.8% (inactive)
15,CCCn1nc(C(=O)N(C)Cc2ccccc2)c2c1CCC(N1CCc3ccccc31)C2 (stereo not given),90.8% (inactive)
16,CCCCCCCCCCCCCOC(=O)c1c(C)[nH]c(/C=C2\N=C(c3ccc[nH]3)C=C2OC)c1C,11.2% (inactive)
17,COc1cc(NC(=O)c2cncnc2Nc2ccc3c(ccn3Cc3ccccn3)c2)cc(OC)c1,43.5% (inactive)
18,CN1C(=O)/C(=C2\SC(=Nc3ccccc3)N(Nc3ccccc3)C2=O)c2ccccc21,106% (inactive)
19,COc1cc(OC)c(C(=O)C(CN(C)C)CN(C)C)cc1OC,-18.1% (active)
20,CC1(C)N=C(N)N=C(N)N1c1cccc(CCc2ccccc2)c1,26.5% (inactive)

row,Compound,growth
1,Cc1[nH]c(C2CC(c3ccc(C(F)(F)F)c(F)c3)=NN2c2ccccc2)c(C)c1C(=O)NCC(F)(F)F (stereo not given),70.7% (inactive)
2,Cc1ccc(/C=C/C(=O)c2cccc(OCCCOc3cccc(C(=O)/C=C/c4ccc(C)cc4)c3)c2)cc1,-0.643% (active)
3,Cc1ccc(CNc2c3ccccc3nc3ccccc23)cc1,-11% (active)
4,C=C(CNCCc1ccc(O)cc1)[C@@H]1CC[C@]2(CO)CC[C@]3(C)[C@H](CC[C@@H]4[C@@]5(C)CCC(=O)C(C)(C)[C@@H]5CC[C@]43C)[C@@H]12,-12.2% (active)
5,CCCCCCCCCCCCCCCCCCOc1ccccc1CC(=O)NCC[N+]1(C)CCCCC1,50.9% (inactive)
6,CCOC(=O)/C=C1\S/C(=N\Nc2cc(=O)[nH]c3ccccc23)N(c2ccccc2)C1=O,112% (inactive)
7,Oc1ccc(/C=C/c2ccc(O)cc2)cc1,12.8% (inactive)
8,O=C(Nc1ncc(Cc2ccccc2)s1)c1ccc2c(c1)OCCCO2,14.3% (inactive)
9,O=S(=O)(NCCCNc1nccc(-c2c(-c3cccc(F)c3)nc3occn23)n1)c1ccc(F)cc1,37.3% (inactive)
10,O=C(Nc1ccc(Br)cc1)C1=NCCCCN1,94.3% (inactive)
11,Oc1c(CN2CCCC2)cc(CSCc2ccccc2)c2cccnc12,7.56% (active)
12,COc1ccc2c(c1)c(-c1nc(-c3c[nH]c4ncccc34)cs1)cn2CCCN1CCOCC1,0.661% (active)
13,Cc1ccc2nc(-c3ccc(C(=O)NNC(=S)Nc4ccccc4)cc3)[nH]c2c1,85.1% (inactive)
14,COc1ccc(N2CCN(C(=O)c3sc4nc(C)c(Br)c(C)c4c3N)CC2)cc1,98.5% (inactive)
15,CCN1C(=O)N(CC)C2Nn3c(s/c(=C\c4ccccc4Br)c3=O)=NC21 (stereo not given),35.4% (inactive)
16,Nc1nc(N)c2c(n1)NC(c1cccc(Nc3ccnc4cc(C(F)(F)F)ccc34)c1)CC(c1ccc(Br)cc1)=N2 (stereo not given),5.34% (active)
17,O=C1/C(=C/c2ccc(O)c(O)c2)COc2ccc(-c3ccccc3)cc21,-13.1% (active)
18,CCSc1oc(C)nc1[P+](c1ccccc1)(c1ccccc1)c1ccccc1,5.08% (active)
19,N[C@H]1CCC[C@@H]1NCCCCN1C(=O)c2cccc3cc([N+](=O)[O-])cc(c23)C1=O,58.3% (inactive)
20,Cc1cc(Nc2ccc(C(=O)N3CCCC3)cc2)nc(NCCCNc2ccnc3cc(Cl)ccc23)n1,74.8% (inactive)
